Composite z-score and z-score data for five compounds are collected here from PubChem BioAssay.

Structures are written as SMILES. The source made the active and inactive calls. Unless noted, how the calls were made is not given here.

Assay [1] concerns Wnt5a (protein binding on small-molecule microarray). As to the kind of experiment: Wnt5a binders on small-molecule microarray, primary screen, biophysical, 635/667 nm fluorescence (AID 1142).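 Further: fluorescence read at 667 nm with signal to noise per printed feature.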 Particulars: 635 nm fluorescence, higher = more signal.
Assay [2] can be described thus: cell viability in Huh7 cells, primary screen, cytotoxicity control for HCV replication inhibitor project, CellTiter-Glo luminescence, basal, 48 h (AID 1143).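 Further: Huh7 hepatoma cells carrying a hepatitis C replication reporter with no stimulus; test concentration not given here.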 Particulars: Huh7 HCV replicon, higher = more signal, called active from +8 up or from −8 down.
Assay [3] can be described thus: P. aeruginosa biofilm formation inhibitors, primary screen, PAO1 strain, BacTiter-Glo luminescence, LB-PBS (AID 1144). Particulars: 12 h, higher = more signal.
Assay [4] can be described thus: CREB reporter modulators without forskolin, primary screen, cell-based, PC12, CRE-LacZ reporter, unstimulated (AID 1145). Particulars: no forskolin, luminescence, 4.5 h, higher = more signal, called active from +8 up or from −8 down.
Assay [5] can be described thus: CREB reporter modulators under forskolin, primary screen, cell-based, PC12, CRE-LacZ reporter, forskolin-stimulated (AID 1146).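 Further: PC12 cells with 6xCRE LacZ reporter stimulated by forskolin 10 µM; beta-galactosidase reporter signal reflecting CREB driven transcription.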 Particulars: luminescence, 4.5 h, higher = more signal, called active from +8 up or from −8 down.
Assay [6] concerns the target Streptavidin (Streptomyces avidinii) (UniProt P22629). The assay is described as follows: streptavidin binders on small-molecule microarray, primary screen, artefact control for SMM compound annotation, biophysical, 635/667 nm fluorescence (AID 1147).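 Further: signal reflects streptavidin binding to arrayed compounds as a control protein.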 The settings on record: streptavidin binding, higher = more signal.
The nature of assay [7]: small-molecule binders of probe aInhba, primary screen, biochemical, small-molecule microarray, 635/667 nm fluorescence (AID 1148).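 Further: score merges 667nm spot fluorescence with signal-to-noise for antibody binding to printed compounds.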 Particulars: higher = more signal.
Assay [8] has as its target Torsin-1A (Homo sapiens) (UniProt O14656). The assay is described as follows: torsin A binders from cell lysate, primary screen, small-molecule microarray, wild-type, 635/667 nm (AID 1149). Particulars: COS7 hTOR1A-WT lysate, 635 nm fluorescence, higher = more signal.
Assay [9] shares this target. The assay is described as follows: small-molecule binders of mutant TOR1A in lysate, primary screen, cell lysate, small-molecule microarray, COS7 lysate, 635/667 nm fluorescence (AID 1150).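 Further: score pools 667 nm emission and signal to noise measuring lysate protein binding.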 The settings on record: COS7 hTOR1A mutant lysate, 635 nm fluorescence, higher = more signal.
Assay [10] has as its system Sonic hedgehog protein (Shh). As to the kind of experiment: small-molecule binders of Shh protein, primary screen, biochemical, small-molecule microarray, 635/667 nm fluorescence (AID 1151).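 Further: Shh protein binding to compounds spotted on small-molecule microarray slides; score combines spot fluorescence intensity with signal-to-noise across triplicate slides.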 Particulars: small-molecule microarray binding, 635 nm fluorescence; higher = more signal.
Assay [11] in a line: E. coli DRC41 culture turbidity changes, primary screen, E. coli filamentation inducer project, strain DRC41, OD650, 48 h (AID 1152).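 Further: E. coli MC1000 strain DRC41 lacking acrAB efflux pump and sulA.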 The settings on record: E. coli DRC41 (acrAB sulA), higher = more signal, called active from +8 up or from −8 down.
The nature of assay [12]: small-molecule binders of probe aLefty1, primary screen, biochemical, small-molecule microarray, 635/667 nm fluorescence (AID 1153).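 Further: score merges spot fluorescence with signal-to-noise ratio from the scanned slide images.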 The settings on record: higher = more signal.
Assay [13] can be described thus: PSAC antagonists in infected red cells, primary screen, cell-based, P. falciparum Indochina, OD700, 1 h (AID 1154). The settings on record: P. falciparum Indochina infected RBC osmotic lysis, higher = more signal, called active from +8 up or from −8 down.
Assay [14] in a line: PSAC antagonists in infected red cells, primary screen, cell-based, P. falciparum Indochina, OD700, 2 h (AID 1155).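 Further: lysis reports solute entry through the parasite surface anion channel PSAC; channel blockers reduce lysis of infected cells.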 The settings on record: P. falciparum Indochina infected erythrocytes, osmotic lysis OD700; higher = more signal, called active from +8 up or from −8 down.
A short description of assay [15]: osmotic lysis modulators in infected erythrocytes, primary screen, PSAC antagonist project, cell-based, P. falciparum Indochina, OD700, 3 h (AID 1156). Particulars: higher = more signal, called active from +8 up or from −8 down.
The nature of assay [16]: PSAC antagonists in infected red cells, primary screen, cell-based, P. falciparum Indochina, OD700, 18 h (AID 1157). Particulars: P. falciparum Indochina infected erythrocytes, osmotic lysis OD700, 18 h; higher = more signal, called active from +8 up or from −8 down.
Assay [17] in a line: modulators of S6 phosphorylation in cells, primary screen, cell-based, A549, cytoblot, luminescence, serum-stimulated (AID 1158).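 Further: serum-stimulated A549 lung adenocarcinoma cells; signal is phosphorylated S6 detected by cytoblot immunostaining with HRP secondary.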 The settings on record: A549 phospho-S6 cytoblot, 5 h, higher = more signal.
For assay [18], the target named is NADPH oxidase 2 (Homo sapiens) (UniProt P04839). The assay is described as follows: NOX2-dependent H2O2 signal modulators, primary screen, NOX inhibitor project, cell-based, HEK293-NOX2, PMA-stimulated, Amplex Red fluorescence (AID 1159). Further: test concentration not given here. Particulars: 45 min, higher = more signal, called active from +8 up or from −8 down.
NADPH oxidase 2 (Homo sapiens), sequence (P04839 whole entry, looked up): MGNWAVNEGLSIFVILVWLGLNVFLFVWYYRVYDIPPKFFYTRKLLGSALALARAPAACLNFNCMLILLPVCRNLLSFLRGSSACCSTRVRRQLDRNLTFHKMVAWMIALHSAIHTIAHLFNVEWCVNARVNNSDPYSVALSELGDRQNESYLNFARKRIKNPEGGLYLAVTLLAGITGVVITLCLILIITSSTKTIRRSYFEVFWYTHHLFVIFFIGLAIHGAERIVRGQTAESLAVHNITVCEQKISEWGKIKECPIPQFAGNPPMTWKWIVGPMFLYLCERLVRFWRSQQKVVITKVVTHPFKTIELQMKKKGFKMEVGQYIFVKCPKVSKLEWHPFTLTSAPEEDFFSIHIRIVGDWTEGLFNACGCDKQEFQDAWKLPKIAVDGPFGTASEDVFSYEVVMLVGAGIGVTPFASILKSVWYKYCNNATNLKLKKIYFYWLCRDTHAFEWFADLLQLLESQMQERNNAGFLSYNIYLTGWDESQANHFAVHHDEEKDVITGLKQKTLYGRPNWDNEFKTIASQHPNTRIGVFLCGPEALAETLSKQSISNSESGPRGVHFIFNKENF
Assay [19] has as its target NADPH oxidase 4 (Homo sapiens) (UniProt Q9NPH5). As to the kind of experiment: NOX4-dependent H2O2 signal modulators, primary screen, NOX inhibitor project, cell-based, HEK293-NOX4, tetracycline-induced, Amplex Red fluorescence (AID 1160). Particulars: 45 min, higher = more signal, called active from +8 up or from −8 down.
Assay [20] has as its target NADPH oxidase 5 (Homo sapiens) (UniProt Q96PH1). As to the kind of experiment: NOX5-dependent H2O2 signal modulators, primary screen, NOX inhibitor project, cell-based, HEK293-NOX5, Amplex Red fluorescence (AID 1161). The settings on record: HEK293-NOX5, ionomycin, 45 min, higher = more signal.

NADPH oxidase 5 (Homo sapiens), sequence (Q96PH1 whole entry, looked up): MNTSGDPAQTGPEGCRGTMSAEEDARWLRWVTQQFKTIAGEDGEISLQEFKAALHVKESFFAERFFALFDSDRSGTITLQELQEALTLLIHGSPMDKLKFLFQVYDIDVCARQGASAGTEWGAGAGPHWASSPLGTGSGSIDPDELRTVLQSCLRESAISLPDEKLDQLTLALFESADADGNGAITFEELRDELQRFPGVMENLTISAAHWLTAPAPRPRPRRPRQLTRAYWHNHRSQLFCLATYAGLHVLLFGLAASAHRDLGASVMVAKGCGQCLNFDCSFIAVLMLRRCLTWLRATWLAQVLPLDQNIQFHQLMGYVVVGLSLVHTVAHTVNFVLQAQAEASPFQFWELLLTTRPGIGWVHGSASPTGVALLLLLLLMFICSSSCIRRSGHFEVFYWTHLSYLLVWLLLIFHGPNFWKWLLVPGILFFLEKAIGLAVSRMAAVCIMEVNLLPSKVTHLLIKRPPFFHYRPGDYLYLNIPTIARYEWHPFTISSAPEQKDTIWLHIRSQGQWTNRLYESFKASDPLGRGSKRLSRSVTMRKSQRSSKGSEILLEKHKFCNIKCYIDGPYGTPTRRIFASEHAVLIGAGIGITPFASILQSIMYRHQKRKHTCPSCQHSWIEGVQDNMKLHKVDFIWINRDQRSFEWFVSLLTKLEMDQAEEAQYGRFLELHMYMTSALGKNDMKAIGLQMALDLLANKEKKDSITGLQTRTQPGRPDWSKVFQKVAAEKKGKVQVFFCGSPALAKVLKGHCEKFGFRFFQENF
NADPH oxidase 4 (Homo sapiens), sequence (Q9NPH5 whole entry, looked up): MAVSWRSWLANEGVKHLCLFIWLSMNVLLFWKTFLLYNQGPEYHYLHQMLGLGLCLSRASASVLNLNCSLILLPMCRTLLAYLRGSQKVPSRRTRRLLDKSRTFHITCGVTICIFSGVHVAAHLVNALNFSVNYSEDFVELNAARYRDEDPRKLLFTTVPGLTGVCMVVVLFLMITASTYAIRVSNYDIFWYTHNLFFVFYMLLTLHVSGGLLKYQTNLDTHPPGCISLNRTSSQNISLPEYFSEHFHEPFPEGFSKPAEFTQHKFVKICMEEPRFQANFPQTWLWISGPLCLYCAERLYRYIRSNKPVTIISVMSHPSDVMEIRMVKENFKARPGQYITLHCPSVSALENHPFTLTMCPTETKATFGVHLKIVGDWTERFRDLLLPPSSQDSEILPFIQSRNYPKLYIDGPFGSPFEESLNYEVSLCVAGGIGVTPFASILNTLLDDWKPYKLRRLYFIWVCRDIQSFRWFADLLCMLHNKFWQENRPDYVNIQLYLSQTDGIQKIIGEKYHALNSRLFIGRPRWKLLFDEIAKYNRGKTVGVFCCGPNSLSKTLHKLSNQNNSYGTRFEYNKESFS
Torsin-1A (Homo sapiens), sequence (O14656 whole entry, looked up): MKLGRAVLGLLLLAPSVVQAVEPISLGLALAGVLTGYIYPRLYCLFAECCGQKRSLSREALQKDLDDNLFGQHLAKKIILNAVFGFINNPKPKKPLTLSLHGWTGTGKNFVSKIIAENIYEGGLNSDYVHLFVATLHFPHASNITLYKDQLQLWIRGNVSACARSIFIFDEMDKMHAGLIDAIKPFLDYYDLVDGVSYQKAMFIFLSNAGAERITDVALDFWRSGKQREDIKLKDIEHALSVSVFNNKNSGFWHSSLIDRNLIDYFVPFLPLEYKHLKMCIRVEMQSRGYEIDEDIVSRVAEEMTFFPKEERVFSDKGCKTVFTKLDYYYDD
Streptavidin (Streptomyces avidinii), sequence (P22629 whole entry, looked up): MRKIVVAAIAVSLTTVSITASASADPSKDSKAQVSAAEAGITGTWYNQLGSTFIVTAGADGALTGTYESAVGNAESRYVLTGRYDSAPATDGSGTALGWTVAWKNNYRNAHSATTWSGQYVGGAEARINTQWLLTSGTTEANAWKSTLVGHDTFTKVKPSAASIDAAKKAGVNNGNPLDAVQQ

For `COCCOC(=O)N1C(=O)[C@@]2(c3cc(C#CCC(C(=O)OC)C(=O)OC)ccc31)[C@H](C(=O)NC[C@H](O)c1ccccc1)[C@H]1C(=O)O[C@H](c3ccccc3)[C@H](c3ccccc3)N1[C@@H]2c1ccc(O)cc1`, the composite z-score in [1] was 0.247; in assay [6], -0.003; in [7], -0.0509; with Torsin-1A (Homo sapiens) [8], -0.431; with Torsin-1A (Homo sapiens) [9], 0.413; in assay [10], 0.863. The compound also came in with a composite z-score in assay [12] of 0.0977. Further, the z-score is -1.1 (inactive) in assay [2]; -0.766 (inactive) in assay [3]; -0.191 (inactive) in [4]; -0.221 (inactive) in assay [5]; -0.128 (inactive) in assay [11]; 2.35 (inactive) in assay [13]. Further, the z-score in [14] was -0.27 (inactive); in assay [15], 0.283 (inactive); in assay [16], 0.27 (inactive); in assay [17] it was 0.0648; in [18], 1.71 (inactive); in assay [19], 1.01 (inactive). This compound showed a z-score in assay [20] of 1.84.
For `COc1ccc(C(O)C2C=CC3C(=O)N(c4ccccc4)C(=O)C3N2Nc2ccc(C(C)C)cc2)c2ccccc12` (stereo not given), the composite z-score was 0.295 in assay [1]; 1.92 in assay [6]; 0.216 in [7]; 0.724 in the assay with Torsin-1A (Homo sapiens) [8]; 1.01 in the assay with Torsin-1A (Homo sapiens) [9]; -0.328 in assay [10]. In assay [12], this compound returned a composite z-score of 0.4. For the same compound, the z-score was 0.0927 (inactive) in assay [2]; -1.88 (inactive) in assay [3]; 0.632 (inactive) in assay [4]; -0.557 (inactive) in assay [5]; -0.534 (inactive) in assay [11]; 1.68 (inactive) in assay [13]. The z-score was 1.35 (inactive) in assay [14]; 0.155 (inactive) in [15]; 1.27 (inactive) in assay [16]; -1.09 in assay [17]; 0.373 (inactive) in assay [18]; -2.59 (inactive) in [19]. This compound also gave a z-score in [20] of -3.17.
Take `C=CCNC(=O)[C@@H]1[C@H]2C(=O)O[C@H](c3ccccc3)[C@H](c3ccccc3)N2[C@H](c2ccc(OCCO)cc2)[C@@]12C(=O)N(C(=O)OCCOC)c1ccc(C#CCCO)cc12`: the composite z-score in assay [1] was 0.85; in assay [6], 0.712; in assay [7] it was -0.0521; in the assay with Torsin-1A (Homo sapiens) [8], 0.625; with Torsin-1A (Homo sapiens) [9], 0.582; in assay [10] it was 1.17. The composite z-score in assay [12] was determined as 0.503. The z-score in assay [2] was -3.32 (inactive); in assay [3] it was -0.594 (inactive); in [4], -0.375 (inactive); in [5], 0.0859 (inactive); in [11] it was 3.11 (inactive); in [13], 4.81 (inactive). For the same compound, the z-score in [14] was 0.343 (inactive); in assay [15] it was -0.38 (inactive); in assay [16] it was -1.47 (inactive); in [17] it was 2.25; in [18] it was 1.3 (inactive); in assay [19], 0.821 (inactive). This compound registered a z-score in assay [20] of -0.573.
As for `C#C[C@@H](CC)O[Si](C#CCCCC#N)(C(C)C)C(C)C`, the composite z-score in assay [1] is 0.162; in assay [6], -0.0686; in assay [7] it was -0.0762; with Torsin-1A (Homo sapiens) [8], 0.491; with Torsin-1A (Homo sapiens) [9] it was 1.69; in [10] it was 0.473. This compound also registered a composite z-score in assay [12] of -0.117. The z-score in [2] is -0.667 (inactive); in assay [3] it was 0.132 (inactive); in assay [4], -0.868 (inactive); in [5], 4.95 (inactive); in assay [11], 0.527 (inactive); in assay [13], 1.58 (inactive). The z-score in assay [14] is 1.14 (inactive); in assay [15], 0.186 (inactive); in assay [16], 0.676 (inactive); in assay [17], -0.336; in assay [18], 1.03 (inactive); in assay [19], -0.222 (inactive). The z-score in assay [20] came out at 1.31.
For `CCOC(=O)C1=CCC(c2ccco2)N(S(=O)(=O)c2ccc(C)cc2)C1` (stereo not given), the composite z-score in assay [1] is 0.45; in assay [6], 1.64; in [7], 0.0841; with Torsin-1A (Homo sapiens) [8], 0.55; with Torsin-1A (Homo sapiens) [9], 1.24; in assay [10], 0.409. In addition, the composite z-score in assay [12] stood at 0.247. Besides, the z-score is -2.95 (inactive) in [2]; -1.65 (inactive) in assay [3]; -0.0228 (inactive) in assay [4]; 0.887 (inactive) in assay [5]; 0.323 (inactive) in [11]; 9.57 (active) in [13]. Further, the z-score in [14] is 1.24 (inactive); in assay [15], 0.252 (inactive); in assay [16], 0.731 (inactive); in [17], 0.406; in [18], -0.176 (inactive); in assay [19], -1.26 (inactive). This compound registered a z-score in [20] of 0.758.
